A selection: hits, their analogues and other compounds. The true share with any hit is near 2.8%.
pS6 MEF inh: mTORC1 pathway inhibition measured by phospho-rpS6; Potency, µM (titrated, usually from 38.3 µM), hits mostly inhibitors; Tsc2-/- p53-/- MEF, phospho-rpS6 immunofluorescence/PI, 24 h; hit rate 0.78% among 44,000; further: nearly all actives have a fitted effect of over 50% in size
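Tsc2-/-, p53-/- MEFs (empty-vector stable line) in DMEM + 10% FBS were treated with compounds 24 h at 37 degree Celsius, fixed, and immunostained for phospho-rpS6 (Alexa-488) with propidium iodide counterstain. Laser-scanning cytometry gave % positive cells, normalized against 7.5 nM rapamycin and DMSO.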
PMP22 txn prim: modulators of PMP22 gene transcription in S16 Schwann cells; S16 Pmp22-F2sN Schwann cells, FLuc/NLuc coincidence luminescence, 24 h; Potency, µM (series often up to 57.5 µM), actives largely listed as inhibitors; hit rate 2% among 43,000; AID 1508649; active means clear falling dose curves in both reporters; inconclusive means both reporters move, but less clearly or upward; inactive means either reporter flat; the % is the NLuc reporter signal
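Rat S16 Pmp22-F2sN cells, 500-1,000/well in phenol red-free DMEM + 10% FBS, compound-treated 24 h (37C, 5% CO2). Luminescence: FLuc read, Stop&Glo added, NLuc read.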
GALC G270D act: enhancers of human galactocerebrosidase G270D mutant activity in cells | P54803 | 145M-Twi-hGALC-G270D cells (Twitcher mouse brain line with human GALC G270D), HMU-beta-Gal fluorescence, 48 h | Potency, µM (doses to about 57.5 µM), actives largely listed as activators | hit rate 0.1% among 45,000; further: nearly all actives have a fitted effect of over 65% in size
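Live 145M-Twi cells (Twitcher mouse brain-derived, GALC-null) stably expressing human GALC-G270D, with a wild-type GALC line, were compound-treated. Residual GALC activity was then read as fluorescence from 0.1 mM final HMU-β-gal at pH 5.2; higher signal means activation.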
S16 viability: S16 Schwann cell cytotoxicity; S16 Pmp22-F2sN Schwann cells viability, CellTiter-Glo, 24 h; Potency, µM (top dose mostly 57.5 µM), usual class: cytotoxic; hit rate 0.48% among 43,000; AID 1508642; further: nearly all actives have a fitted effect of over 65% in size
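Luminescence from CellTiter-Glo, read by CCD camera after a 15 min room-temperature incubation, served as the viability signal. Reporter Schwann cells (S16 Pmp22-F2sN) had been treated with pin-transferred compounds for 24 h at 37C.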
NLuc saturating: NanoLuc enzyme inhibition artifact for PMP22 screen | shares compounds with PMP22 txn prim | Potency, µM (top dose mostly 57.5 µM), hits mostly inhibitors | Secreted NLuc enzyme (filtered S16 cell medium), Nano-Glo luminescence | hit rate 4% among 690
NLuc Km counter: NanoLuc inhibition at Km substrate, PMP22 artifact check. secreted NLuc enzyme, coelenterazine luminescence, Km conditions. AID 1508639. shares compounds with PMP22 txn prim. Potency, µM (top dose mostly 57.5 µM), hits mostly inhibitors. hit rate 5% among 690
FLuc counter: firefly luciferase enzyme inhibition artifact for PMP22 screen | shares compounds with PMP22 txn prim | purified P. pyralis FLuc, luminescence, 10 min | Potency, µM (series often up to 57.5 µM), actives largely listed as inhibitors | 690 tested, under 10 active | AID 1508640
Target sequence (P08659 whole entry, looked up): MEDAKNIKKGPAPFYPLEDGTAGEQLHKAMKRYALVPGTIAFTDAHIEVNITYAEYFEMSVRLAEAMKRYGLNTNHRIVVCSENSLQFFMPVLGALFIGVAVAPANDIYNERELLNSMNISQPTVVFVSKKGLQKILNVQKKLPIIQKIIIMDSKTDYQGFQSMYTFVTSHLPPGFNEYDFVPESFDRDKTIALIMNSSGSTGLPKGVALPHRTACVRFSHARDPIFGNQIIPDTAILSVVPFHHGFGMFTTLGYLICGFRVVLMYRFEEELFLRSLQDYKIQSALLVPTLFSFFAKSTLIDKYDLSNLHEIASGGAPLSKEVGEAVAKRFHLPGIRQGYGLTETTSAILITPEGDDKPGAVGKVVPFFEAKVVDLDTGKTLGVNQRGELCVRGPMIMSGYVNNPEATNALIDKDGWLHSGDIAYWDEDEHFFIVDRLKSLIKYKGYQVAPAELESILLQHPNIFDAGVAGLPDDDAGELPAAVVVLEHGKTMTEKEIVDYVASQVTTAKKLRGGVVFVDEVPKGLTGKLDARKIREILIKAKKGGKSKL
S16 F2sN tox cnf: confirmation of cytotoxicity in S16 Pmp22-F2sN Schwann cells (luciferase reporters placed in the Pmp22 gene) | Potency, µM (top dose mostly 57.5 µM), most hits filed as cytotoxic | AID 1508641 | hit rate 7% among 690 | S16 Schwann cells viability, CellTiter-Glo ATP luminescence, 24 h | shares compounds with PMP22 txn prim
PMP22 txn conf: confirmation of modulators of PMP22 gene transcription in S16 cells; shares compounds with PMP22 txn prim; S16 Schwann cells Pmp22-F2sN, dual luciferase, 24 h; Potency, µM (top dose mostly 57.5 µM), most hits filed as inhibitors; hit rate 22% among 690; active means clear falling dose curves in both reporters; inconclusive means both reporters move, but less clearly or upward; inactive means either reporter flat; the % is the FLuc reporter signal
PMP22 prot conf: rat PMP22 protein level modulation, confirmatory; Potency, µM (series often up to 27.9 µM), hits mostly inhibitors; 95 tested, under 10 active; S16 Schwann cells Pmp22-HiBiT, luminescence, 48 h; AID 1508647; shares compounds with PMP22 txn prim
Numbers stand for hits; – = inactive; ? = inconclusive; · = not tested or not shown. Unless noted, the call rests on the fitted dose curve; in most records, active means well fitted curve in the direction sought with a large enough effect; inconclusive means small, poorly fitted or top-dose-only effect, or another doubt; inactive means no such curve, though single readings can be large; an effect the other way counts as inactive or inconclusive.

SMILES	pS6 MEF inh	PMP22 txn prim	GALC G270D act	S16 viability	NLuc saturating	NLuc Km counter	FLuc counter	S16 F2sN tox cnf	PMP22 txn conf	others
CN1C(=O)c2ccccc2Sc2ccc(NC(=O)COc3ccccc3)cc21	–	12µM	–	–	?	?	–	–	–
COc1ccc(OC)c(CNC(=O)c2c(C)oc3ncn(CC(C)C)c(=O)c23)c1	–	10µM	–	?	?	?	–	–	?
CCCCn1c(=N)n(CCOc2ccccc2OC)c2ccccc21	12µM	20µM	–	?	–	–	–	?	?
CCOC(=O)c1oc2c(c1C)-c1nn(Cc3ccc(Cl)cc3)cc1CC2	–	?	–	–	?	?	–	–	–
O[C@@H](COc1cccc2ncccc12)CN1CCN(C2c3ccccc3[C@@H]3[C@H](c4ccccc42)C3(F)F)CC1 (stereo not given in full)	·	·	–	·	·	·	·	·	·
Cc1ccc(C)n1-c1nnc(N2CCCC(C(=O)NCc3cccc(F)c3)C2)s1 (stereo not given)	–	15µM	–	–	–	–	–	–	?
CC(Oc1ccccc1)C(=O)Nc1ccccc1C(=O)OCc1cc(=O)n2nc(C3CC3)sc2n1 (stereo not given)	–	6.5µM	–	–	–	–	–	–	–
O[C@@H](CNC[C@H](O)[C@H]1CCc2cc(F)ccc2O1)[C@@H]1CCc2cc(F)ccc2O1	·	·	–	·	·	·	·	·	·
CCOC(=O)c1cccc(NC(=O)c2nn(-c3ccc(OC)cc3)c(=O)c3c2c2ccccc2n3C)c1	–	?	–	–	·	·	·	·	·
COc1ccc(C(=O)Nc2ccc3nc4c(c(Nc5ccccc5OC)c3c2)CCCC4)c(OC)c1	?	?	–	?	·	·	·	·	·
CCOC(=O)N1CCN(Cc2nc3cc(NC(=O)c4ccc([N+](=O)[O-])cc4)ccc3n2C(C)C)CC1	?	14µM	–	–	?	19µM	–	?	?
Cc1cc(C)c(Nc2ncnc3c2cnn3C)c(C)c1	?	?	–	?	–	–	–	–	–
CCCC(=O)Nc1nnc(SCc2cc(=O)c3ccc(C)cc3[nH]2)s1	?	6.8µM	–	–	?	?	–	–	?
Cc1ccccc1NC(=O)c1c2c(nc3ccccc13)C(=O)N(C1CCCCC1)C2	–	?	–	–	·	·	·	·	·
N=c1n(CCN2CCCCC2)c2ccccc2n1CC(O)COc1ccc(Cl)cc1Cl (stereo not given)	3.7µM	12µM	–	?	–	–	–	31µM	?
Cc1cc(C)n(-c2nc(C)c(C)c(=O)n2CC(=O)Nc2ccc([N+](=O)[O-])cc2)n1	–	–	–	–	·	·	·	·	·
Cc1cccc(-c2nnn3c2nc(NCc2ccc4c(c2)OCO4)c2ccccc23)c1	–	17µM	–	–	–	–	–	–	15µM
CC1=Nc2cc(C(=O)NCc3ccccc3Cl)ccc2Sc2c(C)ccc(C)c21	–	10µM	–	–	–	–	–	–	?
COc1ccccc1C(=O)N(c1ccc(C)cc1)S(=O)(=O)c1ccc(Cl)cc1	–	·	·	·	·	·	·	·	·
Cc1cc(C)cc(C(=O)Nc2nnc3n2CCS3)c1	–	?	–	–	·	·	·	·	·
CC(=O)c1c(C)oc2ccc(N(C(=O)Oc3ccccc3)S(=O)(=O)c3ccccc3)cc12	–	?	–	–	·	·	·	·	·
Cn1c(C(=O)NCc2ccc(F)cc2)cc2c(=O)n(C)c3ccccc3c21	–	–	–	–	·	·	·	·	·
